Test results published in ChEMBL document CHEMBL4513216, “Probing the Open Global Health Chemical Diversity Library for Multistage-Active Starting Points for Next-Generation Antimalarials” (ACS Infect Dis, 2020).
About 8,600 (12%) of roughly 69,000 compounds showed an effect of 50% or more. This excerpt belongs to a sample that is enriched for strong results.

The molecules below were run on Plasmodium berghei (assay: Screen against P. berghei liver stage (PbLuc), transformed with Luciferase, at 10uM). Settings: tested at 10 uM.
Format: functional, HepG2

| SMILES | INHIBITION |
| --- | --- |
| O=C(NCC1CCOCC1)[C@@H]1C[C@@H]2[C@@H](CCN2Cc2ccoc2)O1 | 12.5% |
| CCC(C)C(=O)N(C)Cc1cc(F)ccc1N1CCC(OC)CC1 (centres undefined) | 33.7% |
| CNC(=O)[C@@H]1C[C@H](n2cc(-c3ccc(Cl)cc3)nn2)CN1 | 30.3% |
| COc1ccc(CN2CC(O)CN(C(=O)c3ccccc3)CC2=O)cc1 (centres undefined) | 23% |
| CCCc1nc(C)c(C(=O)NCCn2nc3ccccn3c2=O)s1 | 52.8% |
| CCCC(C)N(C)Cc1nnc(-c2ccco2)o1 (centres undefined) | 26.9% |
| O=C1CC(N(C(=O)COc2ccc(F)cc2F)C2CC2)C(=O)N1 (centres undefined) | 0.472% |
| CCN1CCC2(CN(C(C)=O)CC23CCN(CC2CC2)CC3)C1=O (centres undefined) | -23.3% |
| CCCC(O)CN1CC(C)(C)CN(C(=O)c2ccc(SC)cc2)CC1=O (centres undefined) | 43.4% |
| NC(=O)C1CCCN(Cc2c(-c3ccco3)[nH]c3ncccc23)C1 (centres undefined) | 61.4% |
| Cc1ccc(CN2Cc3nccn3CC(CN(C)C)C2)s1 (centres undefined) | 64.9% |
| CC(C)CC(Cc1cccc(Br)c1)C(=O)O (centres undefined) | 65.4% |
| COC(=O)N1C[C@@H]2CC[C@H]1CN(Cc1cscn1)C2 | -14.8% |
| COCCN1C(=O)CCC12CCC(NCc1nccs1)CC2 (centres undefined) | 10.5% |
| Cn1ccnc1CN1CCC(CCCc2ccccn2)(C(N)=O)CC1 | -20.6% |
| CC(C(=O)Nc1ncccn1)N1CCc2[nH]nc(C(F)(F)F)c2C1 (centres undefined) | -17.9% |
| Cc1ccc(C(=O)N2CCCC(n3cccn3)C2)cc1S(C)(=O)=O (centres undefined) | 23.95% |
| CCn1cnnc1CNC(=O)N1CCN(CCc2ccccc2)CC1 | 23.4% |
| O=C(COc1ccc(F)cc1)N1CCO[C@H]2[C@@H](OCC3CC3)CC[C@@H]21 | 59.3% |
| COCC(=O)N1CCCC(c2cc(C(F)F)n3ncnc3n2)C1 (centres undefined) | 59.3% |
| Cc1noc(C2CCC3(CCN(C(=O)c4cc(C5CC5)on4)CC3)O2)n1 (centres undefined) | 7.53% |
| COCCN1C[C@@H](C)[C@@]2(COCCN(C(=O)Cc3ccccc3)C2)C1 | -8.94% |

| SMILES | INHIBITION |
| --- | --- |
| O=C(Nc1ccc2c(c1)C(=O)NC2)c1ccc(S(=O)(=O)C(F)(F)F)cc1 | 55% |
| O=C(CC1CN(Cc2ccccc2)CCO1)Nc1ccsc1 (centres undefined) | 31.3% |
| CC(C)(C)C(=O)Cn1nc(C2CC2)cc(C(F)(F)F)c1=O | 77.6% |
| CC(C)(C)c1ccn(C2(C(=O)O)CCN(c3ccnc(N)n3)CC2)n1 | 34.5% |
| CC(C)c1noc(OCc2cccc(S(=O)(=O)N(C)C)c2)n1 | 37.8% |
| OC1(CNCCc2nc3c(s2)CCCC3)CCNC1 (centres undefined) | -41.6% |
| OC(CN1CCN(Cc2ccc(F)cc2)CC1)C1CC1 (centres undefined) | -0.113% |
| Cc1ccn(-c2ccc(N3CCCN(Cc4ccccc4)CC3)nn2)n1 | 6.39% |
| CCc1nnc(CNC(=O)CCCN2CCCCC2)s1 | 25.1% |
| Cc1nnc2n1CC(CNc1cnc3ccccc3n1)CC2 (centres undefined) | 60.1% |
| CCc1nnc2n1CCN(C(C(=O)N(CC)CC)c1ccccc1)C2 (centres undefined) | 19.4% |
| Cc1ccc2nc(CNCCCOc3ccccc3)cc(O)c2c1 [UCSF924] | 75.7% |
| CCc1n[nH]c(C2CN(C(=O)c3ccc4c(c3)CCCC4)CCO2)n1 (centres undefined) | -43.6% |
| Cc1nnsc1C(=O)NCc1cccnc1N(C)Cc1ccccc1 | 44.6% |
| Cc1noc(C)c1CN1CC2(CCN(Cc3c[nH]cn3)CC2)CC1=O | -27.6% |
| COc1ncccc1CNC(=O)c1cnc(C)cn1 | -7.7% |
| COC(=O)CN1CC2(CCNCC2)COc2ccccc2S1(=O)=O | 27.6% |
| O=C(NCc1cccnc1-n1cncn1)c1cc(Cl)ccn1 | 38.5% |
| Cc1nc(C)c(C(=O)N2CCCC2c2nc(O)cc(C(C)C)n2)s1 (centres undefined) | 13.5% |
| c1cc(CN2CCC3(CC2)COC(COCC2CC2)C3)cs1 (centres undefined) | 19.8% |
| O=C(Nc1cc(C(F)(F)F)c[nH]c1=O)C1CCCNC1 (centres undefined) | 42.6% |
| COc1ccccc1C1(CNCc2cccc(O)c2)CCOCC1 | 51.3% |

| SMILES | INHIBITION |
| --- | --- |
| CC(C)(C)C(=O)NCc1cnn2ccccc12 | 15.7% |
| c1snnc1CN1C[C@H]2CCC[C@@H](CN3CCOCC3)[C@H]2C1 | -41.8% |
| CN1CCN(C2CCN(Cc3nc(-c4ccoc4)no3)CC2)C1=O | 59.4% |
| CCc1cnc(CN(C(C)=O)C2CCN(CC(=O)N3CCCC3)C2)o1 (centres undefined) | 30.6% |
| CCN1CCN(CCNC(=O)c2sc(C)nc2C)CC1 | 1.75% |
| Cc1cnc(C(=O)N(CCN(C)C)Cc2ccc(Cl)cc2)cn1 | 12.2% |
| Cn1cc(-c2nnn3c2COC(CNCc2cccnc2)C3)cn1 (centres undefined) | 27.4% |
| CCNC(=O)CN1CCCC(c2ccc(C(=O)O)cc2)C1 (centres undefined) | 45% |
| CCCN1CCN(c2nc(N)nc3c2nc(C)n3C)CC1 | 13.1% |
| CC1(C)CN=C(N2CCN(CC3CCCO3)CC2)S1 (centres undefined) | 25.5% |
| O=C(NC(c1ccccc1)c1cccnc1)C1CC1 (centres undefined) | 25.8% |
| O=c1oc(-c2ccc(F)cc2)nn1CN1CCN(C2CCCC2)CC1 | 29.4% |
| O=c1cc(N2CCCC2)cnn1Cc1noc(C2CCCO2)n1 (centres undefined) | 47.1% |
| Cc1nc(C2CCCN(C(C)C)C2)sc1Br (centres undefined) | 11.8% |
| CC(C(=O)NCCN1CCOCC1)n1cncn1 (centres undefined) | -2.33% |
| Cc1cnn(CC2CCCCN2C(=O)c2cnc3n[nH]c(C)c3c2)c1 (centres undefined) | -14% |
| CC(C)N1CC2(CCCN(c3ccccn3)C2)CCC1=O (centres undefined) | -9.18% |
| c1ccc2c(c1)OCCCC2NCc1nnc2n1CCCCC2 (centres undefined) | -0.55% |
| CC(=O)N1CCC(c2nnc3ccc(C(=O)NC(C)C)cn23)C1 (centres undefined) | 42.6% |
| O=C(Cc1cccnc1)N1CCC2(CCN(CC3CCCCC3)C2)CC1 | 26.4% |
| Cc1nc(C2CN(Cc3scnc3C)CCO2)cc(N(C)C)n1 (centres undefined) | 68.9% |
| Cc1ccc(-c2nc(CN(Cc3cccs3)C3CCS(=O)(=O)C3)cs2)o1 (centres undefined) | 87.6% |

| SMILES | INHIBITION |
| --- | --- |
| CC(CC(=O)Nc1ncn(CC(=O)N2CCCCCC2)n1)C1CC1 (centres undefined) | -28.8% |
| COCCC(=O)N1CCCC(c2n[nH]cc2C)C1 (centres undefined) | 36% |
| Cc1nnc(NC(=O)NCc2ccc(N3CCNC(=O)C3)cc2)s1 | 14.7% |
| c1cncc(OCCNC2Cc3ccccc3C2)c1 | 39.7% |
| Cc1occc1C(=O)NC1CCN(C(=O)Nc2cccnc2)CC1 | 46.3% |
| Cn1cnnc1C1CCN(C(=O)c2cc3c(s2)CCC3)CC1 | 9.14% |
| CC(C)(C)c1cn2c(n1)C(CNCc1cnn3ccccc13)CCC2 (centres undefined) | 51.1% |
| O=C(Nc1ccccc1)N1CCc2nc(C(=O)N3CCCC3)sc2CC1 | 89.1% |
| O=C([C@H]1CCCO1)N1CCC2(CCCN(CCOc3ccccc3)C2)C1 (some centres undefined) | 12.4% |
| COc1ccc(CCN2C(=O)O[C@@H]3CN(C4CCSCC4)C[C@@H]32)cc1 | 47.6% |
| Cc1nnc2n1CCN(Cc1csc(CC(=O)N(C)C)n1)C2 | 16.7% |
| O=C(NC1CC2(CCN(CCO)CC2)c2ccccc21)c1ccno1 (centres undefined) | 49.7% |
| COCCN1CC(C(=O)N(CCN(C)C)Cc2ccc(C)s2)CC1=O (centres undefined) | 38.3% |
| Cc1cnn(Cc2ccc(NC(=O)N3CCCCC3CO)cc2)c1 (centres undefined) | -0.378% |
| CC(C)c1nn(C)c(N(C)C)c1CNC(C)c1ccc2c(c1)OCO2 (centres undefined) | 22.3% |
| c1ccc2oc(CN3CCCC3c3noc(C4CC4)n3)nc2c1 (centres undefined) | -87.5025% |
| CCC(Cn1ccc2[nH]c(=O)c(C#N)cc2c1=O)OC (centres undefined) | 3.82% |
| CNC(=O)C1CCCN(c2nc3c(-c4ccccc4)csc3c(=O)[nH]2)C1 (centres undefined) | 11.6% |
| Cc1ccc(C(=O)O)c(N2Cc3cnc(C(C)(C)C)nc3C2)n1 | -7.27% |
| CCOCC1CN(C(=O)Cc2ccccn2)Cc2cnn(C)c21 (centres undefined) | -45.8% |
| O=C(NCCN1CCCCC1CO)c1cc(-c2ccccc2)on1 (centres undefined) | -7.81% |
| Cc1noc(C)c1CN1CCN(c2ccnc(-c3ccccc3)n2)CC1 | 62.5% |

| SMILES | INHIBITION |
| --- | --- |
| CCC[C@@H]1CN(c2ncnc3ccsc23)C[C@H]1NS(C)(=O)=O | -3.58% |
| O=C1NCCN2CCN(C(=O)Nc3ccc(-c4ccccc4)cc3)CC12 (centres undefined) | 18.6% |
| Cc1ccc(N2CC[C@@H]3[C@@H]2CCN3C(=O)Cc2cccs2)nn1 | 31.2% |
| CN(C)Cc1cccc(C(=O)N2CCCC(n3cncn3)C2)c1 (centres undefined) | 29.2% |
| O=C1N(c2ccsc2)CCC12CCCN(CC1CC1)C2 (centres undefined) | 57.9% |
| COc1ccccc1NC(=O)N(CCO)Cc1ccsc1 | 77.6% |
| Cc1nc(C)c(C)c(N2CCC(O)(c3ccc(F)cc3)CC2)n1 | 25.5% |
| CCCn1nnc(NCc2cc(Br)cc(Br)c2OC)n1 | -24% |
| CCCN(C)c1ncc2c(n1)N(C)CCN(CC1CC1)C2=O | 5.56% |
| CNC(=O)c1cnc(C)nc1CCNC(=O)CCc1ccccc1 | -0.232% |
| CC(=O)NCc1nnc2n1CCN(c1nc(C)nc3sccc13)CC2 | 55% |
| Cc1noc(CNC2CCCN(Cc3noc(C4CC4)n3)C2)n1 (centres undefined) | -52.5% |
| COc1nc2c(cc1C(=O)NCc1nc(CSC)no1)CCC2 | 43.1% |
| COCCN1CCO[C@@H]2CN(C(=O)Cc3cccc(F)c3)CC[C@@H]2C1 | 10.5% |
| CCC(CC)NC(=O)c1ccc2nnc(C3CCN(C(C)=O)C3)n2c1 (centres undefined) | 50.7% |
| Cc1csc(C(=O)N2CCCC(c3[nH]ncc3S(C)(=O)=O)C2)c1 (centres undefined) | 27.8% |
| COCc1ncc(CN2CCC3(CCNCC3)CC2)cn1 | 18.5% |
| C[C@H]1C(=O)NC[C@H]2CN(Cc3ccccc3)C[C@H]21 | -9.27% |
| COc1ccc(C(=O)N2CCC(Oc3ccc(C)cc3)(C(=O)O)CC2)o1 | 14.3% |
| Cc1ccc(CN(C(=O)c2cccc(NC(N)=O)c2)C2CC2)o1 | 17.9% |
| CCC(C)NS(=O)(=O)c1ccc(C=Cc2onc(C)c2NC(C)=O)cc1 (centres undefined) | -9.55% |
